According to ChEMBL document CHEMBL3433997, “St. Jude Leishmania screening dataset” (2016):

Experiments:
Format in all cases: functional
[1] = molecular target: Solute carrier family 2, facilitated glucose transporter member 1 (Homo sapiens) (UniProt P11166); test: ST_JUDE_LEISH: Cytotoxicity at 2uM final concentration against transgenic Leishmania Mexicana promastigotes LmGLUT1 that are glucose transport deficient and complemented with the human glucose transporter GLUT1. Activity is measured by DNA content using SYBR green in vitro
Sequence of Solute carrier family 2, facilitated glucose transporter member 1 (Homo sapiens) (P11166 whole entry): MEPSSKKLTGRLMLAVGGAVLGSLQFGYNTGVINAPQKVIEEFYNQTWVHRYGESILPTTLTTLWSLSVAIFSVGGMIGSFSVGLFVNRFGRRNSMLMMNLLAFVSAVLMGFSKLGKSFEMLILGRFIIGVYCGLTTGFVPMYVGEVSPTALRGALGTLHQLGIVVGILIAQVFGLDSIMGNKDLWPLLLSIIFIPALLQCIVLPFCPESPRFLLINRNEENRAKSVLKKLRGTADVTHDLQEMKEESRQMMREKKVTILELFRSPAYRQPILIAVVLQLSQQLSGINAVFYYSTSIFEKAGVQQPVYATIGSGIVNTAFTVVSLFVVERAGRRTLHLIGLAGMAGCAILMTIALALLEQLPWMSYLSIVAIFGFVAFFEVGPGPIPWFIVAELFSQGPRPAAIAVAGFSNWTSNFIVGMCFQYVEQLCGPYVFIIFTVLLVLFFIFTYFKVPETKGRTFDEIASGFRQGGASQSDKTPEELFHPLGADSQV

[2] = molecular target: Hexose transporter 1 (Plasmodium falciparum) (UniProt O97467); test: ST_JUDE_LEISH: Cytotoxicity at 2uM final concentration against transgenic Leishmania Mexicana promastigotes LmPfHT that are glucose transport deficient and complemented with the Plasmodium falciparum hexose transporter. Activity is measured by DNA content using SYBR green in vitro
[3] = molecular target: Glucose transporter (Leishmania mexicana) (UniProt O61059); test: ST_JUDE_LEISH: Cytotoxicity at 2uM final concentration against transgenic Leishmania Mexicana promastigotes LmGT2 that are glucose transport deficient and complemented with the L. Mexicana glucose transporter 2. Activity is measured by DNA content using SYBR green in vitro

Structure (SMILES) | inhibition [1] | inhibition [2] | inhibition [3]
Cc1cccc(S(=O)(=O)Nc2cccc(CCN3CCC(N4CCCCC4)CC3)c2)c1 | 3.99% | -1.11% | 0.97%
COc1cc(NC(=O)/C=C/c2ccccc2Cl)cc(OCCN2CCC(O)(c3ccccc3)CC2)c1 | 6.07% | 3.45% | 4.61%
CN(CCCN(C)c1cc(NC(=O)c2ccc(F)cc2)ccn1)Cc1cccc(O)c1 | -1.12% | -0.11% | -0.03%
Cc1nc(N)nc(N)c1-c1ccc(Cl)c(Cl)c1 | 6.9% | 5.53% | 5.34%
CN(C(=O)/C=C/c1ccccc1F)C1CCN(CCCCCNC(=O)/C=C/c2ccc(Cl)c(Cl)c2)CC1 | 5.19% | 4.23% | 5.34%
COc1ccc2nccc([C@@H](O)CN3CCC(NCc4ccc5c(c4)nnn5C(C)C)CC3)c2c1 | 18.3% | 20.9% | 5%
CC[C@H](C)CNC(=O)c1ccc(-c2cccc(CN3CCC(N4CCCC4)CC3)c2)nc1 | 0.61% | 0.29% | 0.34%
COc1ccc2ncc(Cl)c(N3CCC(CCNCc4ccc5c(n4)NC(=O)CS5)CC3)c2c1 | 2.36% | 0.92% | 3.01%
O=C(Nc1cccc(OC2CCN(Cc3ccsc3)CC2)c1)c1ccc(C(F)(F)F)cc1 | 0.75% | -0.04% | -1.05%
O=C(Nc1ccc(-c2cccc(-c3nc4cc(F)ccc4[nH]3)c2)cc1)Nc1ccc(F)c(F)c1F | 5.34% | 7.02% | 6.78%
CN1CCCN(Cc2cccc(-c3ccc(NS(=O)(=O)c4cccc5cccnc45)cc3)c2)CC1 | 1.84% | 1.21% | -3.11%
COc1ccccc1C(=O)Nc1ccc(Nc2nc(C)cc(N(C)C)n2)cc1 | 7.13% | 18.3% | 5.83%
COc1ccc(NC(=O)c2cc(-c3ccc(NC(C)=O)cc3)cnc2N)cc1 | 2.25% | 2.66% | 0.5%
CCCC(C(=O)OCCNC)(c1ccccc1)c1ccccc1 | 1.4% | 0.51% | 0.81%
COc1ccc(-c2nc(NC(=O)Cc3ccc(OC)c(OC)c3)sc2C)cc1 | 1.75% | 3.07% | 1.83%
C/C=C/C=C/C1=NCCc2cc(OCCC)ccc21 | 71.8% | 74.1% | 17.7%
COCCN1CCN(Cc2ccc(-c3ccc(-c4nc5cccc(C)c5[nH]4)s3)cc2)CC1 | 8.84% | 6.85% | 4.87%

Structure (SMILES) | inhibition [1] | inhibition [2] | inhibition [3]
O=C(/C=C/c1ccc(C(F)(F)F)cc1)NCCCCCN1CCC(c2c[nH]c3ccccc23)CC1 | -1.24% | -1.37% | 0%
Cc1[nH]c(C)c(-c2ccc(OCc3cc(C(F)(F)F)cc(C(F)(F)F)c3)nc2)c(=O)c1Cl | 6.26% | 9.78% | 4.84%
CCOC(=O)c1ccc(NC(=O)Nc2ccc(Cn3ncc(N4CCCNCC4)c(Cl)c3=O)cc2)cc1 | 8.8% | 12.6% | 7.11%
CCOc1ccc(C(=O)Nc2nonc2-c2ccc(OC)c(OC)c2)cc1 | -0.49% | 1.82% | 0.47%
CCN(CC)S(=O)(=O)c1ccc(C(=O)Oc2ccccc2N(Cc2ccc(OC)cc2)C2=NS(=O)(=O)c3ccccc32)cc1 | 3.69% | 2.22% | 2.59%
CCOC(=O)c1cnc2cc(N3CCCC3)c(Cl)cc2c1OCC | 1.28% | -0.81% | 0.52%
CCC1N=C(N)N=C(N)N1OCc1cccc2ccccc12 (centres undefined) | 1.74% | 0.62% | 1.16%
CCOCc1cnc(C)nc1NCC(=O)c1c(C)[nH]c2cc(C)ccc12 | -0.21% | -0.79% | -0.44%
CN(C)CCCn1c(N)c(-c2nc3ccccc3[nH]2)c2nc(C#N)c(C#N)nc21 | -1.02% | 2.05% | -0.05%
CC(=O)c1ccc(S(=O)(=O)N2CCC(C(=O)Nc3ccccc3N3CCCC3)CC2)cc1 | 0.87% | 0.67% | -0.38%
O=C(NCC1CCC(CNCCCc2ccccc2)CC1)Nc1ccc(Cl)c(Cl)c1 (centres undefined) | 1.76% | 0.18% | 0.92%
CCC(C)(C)c1ccc(OCC(O)CN2CCCCC2)c(C(C)(C)CC)c1 (centres undefined) | 14.6% | 15.2% | 13.2%
Clc1ccc(OC2CCC(Cn3ccnc3)(c3ccc(Cl)cc3Cl)CC2)c(Cl)c1 (centres undefined) | 6.14% | 3.28% | -0.14%
CC(=O)Nc1ccc(C(=O)Nc2cccc(-c3csc(-c4nc5ccccc5[nH]4)c3)c2)cn1 | 0.54% | 1.56% | -0.51%
CC1=C(C(=O)Nc2ccccc2)C(c2ccc([N+](=O)[O-])cc2)n2ncc(C(=O)Nc3ccccc3)c2N1 (centres undefined) | 14.2% | 6.94% | 5.18%
COc1cccc(Nc2c(C(N)=O)cnc3ccc(-c4ccccc4)cc23)c1 | 0.37% | 0.94% | 1.58%
